# Measured values from PubChem BioAssay.
# Active and inactive are the calls of the source. Unless noted, how the calls were made is not given here.
# What was measured:
# [1] = compounds binding Alexa647 anti-His antibody – biochemical, small-molecule microarray, 635 nm fluorescence, artefact control for SMM control protein annotation, primary screen (AID 1128); details: higher = more signal;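 further: score merges feature fluorescence with signal-to-noise for each printed compound spot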
# [2] = system: Human papillomavirus type 1a E7 protein (residues 1-88); experiment: HPV1a E7 small-molecule binders, primary screen, biochemical, small-molecule microarray, residues 1-88, 635 nm (AID 1129); details: small-molecule microarray binding, fluorescence 635 nm; higher = more signal
# [3] = target: Focal adhesion kinase 1 (Homo sapiens) (UniProt Q05397); experiment: PTK2 protein binding on printed compound slides – biochemical, small-molecule microarray, 635/667 nm fluorescence, BSA, DTT, primary screen (AID 1130); details: 635 nm fluorescence, higher = more signal;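 further: composite of spot emission at 667 nm and signal to noise over triplicate slides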
# Chain of Focal adhesion kinase 1 (Homo sapiens) (Q05397 whole entry, looked up): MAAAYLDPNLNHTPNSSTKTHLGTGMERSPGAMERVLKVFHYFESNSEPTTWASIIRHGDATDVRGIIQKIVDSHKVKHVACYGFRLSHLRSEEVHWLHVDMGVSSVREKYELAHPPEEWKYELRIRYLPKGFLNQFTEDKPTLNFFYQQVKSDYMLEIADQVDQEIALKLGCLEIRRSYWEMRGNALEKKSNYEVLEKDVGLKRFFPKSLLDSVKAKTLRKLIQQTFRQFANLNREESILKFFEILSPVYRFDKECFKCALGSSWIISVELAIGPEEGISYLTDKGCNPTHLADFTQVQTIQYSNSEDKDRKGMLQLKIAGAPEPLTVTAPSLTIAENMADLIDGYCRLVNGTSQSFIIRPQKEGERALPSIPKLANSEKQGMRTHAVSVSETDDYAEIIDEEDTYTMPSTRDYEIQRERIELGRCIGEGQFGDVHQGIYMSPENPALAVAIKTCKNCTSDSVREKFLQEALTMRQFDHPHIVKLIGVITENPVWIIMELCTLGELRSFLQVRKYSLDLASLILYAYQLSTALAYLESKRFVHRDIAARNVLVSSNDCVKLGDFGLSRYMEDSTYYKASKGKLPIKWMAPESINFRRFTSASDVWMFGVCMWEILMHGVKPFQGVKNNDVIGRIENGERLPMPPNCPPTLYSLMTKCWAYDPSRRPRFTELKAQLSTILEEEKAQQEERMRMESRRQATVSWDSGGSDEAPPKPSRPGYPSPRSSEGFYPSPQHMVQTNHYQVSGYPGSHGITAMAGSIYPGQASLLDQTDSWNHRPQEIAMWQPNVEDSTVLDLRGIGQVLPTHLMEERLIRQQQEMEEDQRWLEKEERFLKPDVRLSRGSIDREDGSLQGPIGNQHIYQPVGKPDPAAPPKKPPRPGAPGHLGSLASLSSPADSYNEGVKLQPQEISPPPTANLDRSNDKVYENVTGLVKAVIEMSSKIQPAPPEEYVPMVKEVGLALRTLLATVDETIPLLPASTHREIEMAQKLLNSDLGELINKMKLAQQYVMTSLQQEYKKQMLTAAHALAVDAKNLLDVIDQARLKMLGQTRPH
# [4] = system: Fibrinogen (Alexa647-labelled); experiment: Alexa647-fibrinogen binding to printed small molecules – biochemical, small-molecule microarray, 635/667 nm fluorescence, artefact control for SMM control-protein annotation, profiling panel (AID 1131); details: fibrinogen-A647 binding fluorescence, higher = more signal;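 further: z-score merges 667 nm fluorescence with per-spot signal-to-noise over triplicate slides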
# [5] = target: Follistatin (Homo sapiens) (UniProt P19883); experiment: FST protein binding to printed compounds – biochemical, small-molecule microarray, 635/667 nm fluorescence, primary screen (AID 1132); details: 635 nm fluorescence, higher = more signal
# Chain of Follistatin (Homo sapiens) (P19883 whole entry, looked up): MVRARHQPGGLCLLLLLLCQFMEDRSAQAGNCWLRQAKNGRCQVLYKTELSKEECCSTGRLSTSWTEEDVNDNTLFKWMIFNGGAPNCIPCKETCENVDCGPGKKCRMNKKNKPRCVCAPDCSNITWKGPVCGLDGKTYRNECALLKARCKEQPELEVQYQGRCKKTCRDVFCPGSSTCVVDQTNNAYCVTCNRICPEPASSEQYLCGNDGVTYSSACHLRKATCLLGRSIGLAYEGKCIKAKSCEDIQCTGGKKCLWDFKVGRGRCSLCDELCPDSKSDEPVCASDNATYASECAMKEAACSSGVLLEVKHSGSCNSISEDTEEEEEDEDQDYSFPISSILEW
# [6] = target: Fibroblast growth factor 2 (Homo sapiens) (UniProt P09038); experiment: basic fibroblast growth factor binding to printed compounds – biochemical, small-molecule microarray, 635/667 nm fluorescence, primary screen (AID 1133); details: FGF2, fluorescence 635/667, higher = more signal
# Chain of Fibroblast growth factor 2 (Homo sapiens) (P09038 whole entry, looked up): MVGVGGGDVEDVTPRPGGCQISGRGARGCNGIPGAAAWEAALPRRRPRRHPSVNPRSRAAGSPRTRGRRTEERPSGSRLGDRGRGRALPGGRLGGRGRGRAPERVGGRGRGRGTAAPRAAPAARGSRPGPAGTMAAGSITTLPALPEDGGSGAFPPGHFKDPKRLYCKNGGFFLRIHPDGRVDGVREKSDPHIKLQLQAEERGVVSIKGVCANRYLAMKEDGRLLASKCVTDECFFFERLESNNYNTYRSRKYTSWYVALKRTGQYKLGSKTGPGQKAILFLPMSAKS
# [7] = JC-1 mitochondrial potential readout, lung cancer cells – cell-based, A549, JC-1 fluorescence, basal, 24 h, 100 nL, profiling panel (AID 1138); details: higher = more signal;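 further: A549 lung adenocarcinoma cells under basal conditions with no added stimulus; test concentration not given here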
# Lefty1 = Lefty1 protein binding to printed compounds – biochemical, small-molecule microarray, 635/667 nm fluorescence, primary screen (AID 1139); details: fluorescence 635/667, higher = more signal
# [8] = system: wheat germ agglutinin (Triticum aestivum), Alexa647-labelled; experiment: Alexa647-WGA lectin binding to printed small molecules – biochemical, small-molecule microarray, 635/667 nm fluorescence, artefact control for SMM control-protein annotation, profiling panel (AID 1140); details: WGA-A647 binding, 635 nm fluorescence, higher = more signal;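 further: score merges 667 nm feature emission with signal to noise over triplicate slides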
# [9] = target: Luciferin 4-monooxygenase (Photinus pyralis) (UniProt P08659); experiment: inhibition of purified Photinus pyralis luciferase – biochemical, luminescence, purified enzyme, 2006 set, primary screen (AID 1141); details: purified firefly luciferase, SteadyGlo luminescence, 30 min; higher = more signal, called active from +8 up or from −8 down;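 further: cell-free assay with purified firefly luciferase at 100 ng per well in PBS; test concentration not given here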
# Chain of Luciferin 4-monooxygenase (Photinus pyralis) (P08659 whole entry, looked up): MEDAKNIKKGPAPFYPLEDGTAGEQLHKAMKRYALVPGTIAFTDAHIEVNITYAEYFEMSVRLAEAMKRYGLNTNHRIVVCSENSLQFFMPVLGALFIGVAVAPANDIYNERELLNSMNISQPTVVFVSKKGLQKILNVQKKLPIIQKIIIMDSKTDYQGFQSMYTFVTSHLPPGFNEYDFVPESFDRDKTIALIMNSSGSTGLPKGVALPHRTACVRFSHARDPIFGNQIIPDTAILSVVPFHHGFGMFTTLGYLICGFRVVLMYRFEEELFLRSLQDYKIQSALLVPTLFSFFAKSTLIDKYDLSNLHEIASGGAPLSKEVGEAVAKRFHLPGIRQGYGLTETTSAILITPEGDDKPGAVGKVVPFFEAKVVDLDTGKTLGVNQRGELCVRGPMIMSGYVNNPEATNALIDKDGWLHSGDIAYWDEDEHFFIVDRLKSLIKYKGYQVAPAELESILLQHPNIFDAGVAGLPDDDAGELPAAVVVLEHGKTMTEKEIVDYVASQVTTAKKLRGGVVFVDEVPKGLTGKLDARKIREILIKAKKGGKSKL
# [10] = system: Wnt5a (protein binding on small-molecule microarray); experiment: small molecules binding Wnt5a protein – biophysical, small-molecule microarray, 635/667 nm fluorescence, primary screen (AID 1142); details: 635 nm fluorescence, higher = more signal;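 further: fluorescence read at 667 nm with signal to noise per printed feature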
# [11] = ATP-based viability of Huh7 replicon cells – cell-based, CellTiter-Glo luminescence, basal, 48 h, cytotoxicity control for HCV replication inhibitor project, primary screen (AID 1143); details: higher = more signal, called active from +8 up or from −8 down;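 further: Huh7 hepatoma cells carrying a hepatitis C replication reporter with no stimulus; test concentration not given here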
# [12] = Pseudomonas biofilm growth suppression – PAO1 strain, BacTiter-Glo luminescence, LB-PBS, primary screen (AID 1144); details: P. aeruginosa PAO1 biofilm, 12 h, higher = more signal
# [13] = basal CRE-LacZ reporter activity in PC12 – cell-based, unstimulated, primary screen (AID 1145); details: no forskolin, luminescence, 4.5 h, higher = more signal, called active from +8 up or from −8 down
# [14] = forskolin-driven CRE-LacZ activity in PC12 – cell-based, CRE-LacZ reporter, forskolin-stimulated, primary screen (AID 1146); details: luminescence, 4.5 h, higher = more signal, called active from +8 up or from −8 down;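 further: PC12 cells with 6xCRE LacZ reporter stimulated by forskolin 10 µM; beta-galactosidase reporter signal reflecting CREB driven transcription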
# [15] = target: Streptavidin (Streptomyces avidinii) (UniProt P22629); experiment: compounds binding control protein streptavidin – biophysical, small-molecule microarray, 635/667 nm fluorescence, artefact control for SMM compound annotation, primary screen (AID 1147); details: higher = more signal;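 further: signal reflects streptavidin binding to arrayed compounds as a control protein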
# Chain of Streptavidin (Streptomyces avidinii) (P22629 whole entry, looked up): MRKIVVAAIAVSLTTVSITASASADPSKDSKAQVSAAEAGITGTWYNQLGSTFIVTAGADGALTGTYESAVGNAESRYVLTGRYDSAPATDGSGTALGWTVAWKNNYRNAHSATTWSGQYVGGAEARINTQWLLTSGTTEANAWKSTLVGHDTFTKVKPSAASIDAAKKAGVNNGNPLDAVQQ
# [16] = probe aInhba binding on compound microarray – biochemical, small-molecule microarray, 635/667 nm fluorescence, primary screen (AID 1148); details: higher = more signal;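 further: score merges 667nm spot fluorescence with signal-to-noise for antibody binding to printed compounds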
# Torsin-1A (Homo sapiens) [17] = target: Torsin-1A (Homo sapiens) (UniProt O14656); experiment: TOR1A wild-type binding on microarray – cell lysate, small-molecule microarray, lysate, 635/667 nm, primary screen (AID 1149); details: COS7 hTOR1A-WT lysate, 635 nm fluorescence, higher = more signal
# Chain of Torsin-1A (Homo sapiens) (O14656 whole entry, looked up): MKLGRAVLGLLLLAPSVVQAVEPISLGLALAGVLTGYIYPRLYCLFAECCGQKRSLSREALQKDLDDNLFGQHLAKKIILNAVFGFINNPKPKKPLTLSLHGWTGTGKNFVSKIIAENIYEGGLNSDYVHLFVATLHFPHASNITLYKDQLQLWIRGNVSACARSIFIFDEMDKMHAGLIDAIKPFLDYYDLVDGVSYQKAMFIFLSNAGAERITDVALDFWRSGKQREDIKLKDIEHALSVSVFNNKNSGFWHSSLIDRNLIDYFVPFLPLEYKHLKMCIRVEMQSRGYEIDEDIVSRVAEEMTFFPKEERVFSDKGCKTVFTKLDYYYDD
# Torsin-1A (Homo sapiens) [18] = target: Torsin-1A (Homo sapiens) (UniProt O14656); experiment: torsin A mutant lysate binding on microarrays – cell lysate, small-molecule microarray, COS7 lysate, 635/667 nm fluorescence, primary screen (AID 1150); details: COS7 hTOR1A mutant lysate, 635 nm fluorescence, higher = more signal;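 further: score pools 667 nm emission and signal to noise measuring lysate protein binding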
# [19] = system: Sonic hedgehog protein (Shh); experiment: Sonic hedgehog microarray binding compounds – biochemical, small-molecule microarray, 635/667 nm fluorescence, primary screen (AID 1151); details: 635 nm fluorescence, higher = more signal;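 further: Shh protein binding to compounds spotted on small-molecule microarray slides; score combines spot fluorescence intensity with signal-to-noise across triplicate slides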
Structure (SMILES),composite z-score [1],composite z-score [2],composite z-score [3],composite z-score [4],composite z-score [5],composite z-score [6],z-score [7],composite z-score (Lefty1),composite z-score [8],z-score [9],composite z-score [10],z-score [11],z-score [12],z-score [13],z-score [14],composite z-score [15],composite z-score [16],composite z-score (Torsin-1A (Homo sapiens) [17]),composite z-score (Torsin-1A (Homo sapiens) [18]),composite z-score [19]
CC(=O)n1cc(C(O)C2C=CC3C(=O)N(C)C(=O)C3N2Nc2ccccc2)c2ccccc21 (stereo not given),1.88,1.11,0.214,0.898,1.12,0.607,-0.0732,0.859,0.809,0.376 (inactive),0.19,1.08 (inactive),-0.114 (inactive),0.0569 (inactive),-0.172 (inactive),1.13,0.246,0.383,0.606,1.04
COc1ccc([Si](C)(C)[C@H]2[C@H](CCO)O[C@@]3(C(=O)N(Cc4ccc(N5C(=O)COc6ccccc65)cc4)c4ccccc43)[C@@H]2C)cc1,1.04,0.0091,-0.187,0.27,-0.566,-0.684,0.272,-0.072,0.484,0.0706 (inactive),-0.516,-6.62 (inactive),-1.32 (inactive),-0.766 (inactive),-0.706 (inactive),-0.314,-0.128,-1.06,-0.89,-0.15
C=CCOC(=O)[C@H]1[C@@H]2C(=O)O[C@@H](c3ccccc3)[C@@H](c3ccccc3)N2[C@@H](c2ccc(OCCOC(=O)[C@H]3C[C@H]4C(=O)N5CCC[C@H]5C(=O)N4[C@H]3c3ccc(O)cc3)cc2)[C@]12C(=O)Nc1ccccc12,0.442,1.26,1.13,0.598,1.39,1.96,-1.42,1.42,0.0976,-0.205 (inactive),0.753,-0.568 (inactive),-0.696 (inactive),0.415 (inactive),-0.702 (inactive),0.116,-0.217,0.874,1.1,1.8
CCCCC(=C=CC[C@@H](O)c1ccccc1OCCO)CCO,-0.448,-0.21,-0.206,-0.883,0.531,-0.397,1.25,0.036,0.177,-1.85 (inactive),-0.235,-0.717 (inactive),-0.0652 (inactive),17.8 (active),0.905 (inactive),-0.488,0.0173,-0.873,0.286,0.134
CC(=O)NCCCC[C@@H]1NC(=O)[C@@H]2C[C@H](C(=O)NCCCCN(C)C)[C@H](c3cccc(OCCO)c3)N2C1=O,0.605,-0.158,-0.208,-0.908,1.21,1.08,-0.446,0.471,-0.159,0.603 (inactive),-0.0339,0.344 (inactive),-0.269 (inactive),0.0043 (inactive),-0.874 (inactive),-0.451,-0.154,-1.28,0.0889,1.04
